Here are results for 8 molecules from PubChem BioAssay (NCI).

About 83,000 compounds went through this panel and 20% of them were active in at least one assay; those are over-represented in the sample as a whole.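 Treatment: one concentration, 48 hours, 96-well format. Scoring: percent growth, with anything below 10 considered active.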 Values without a mark were called inactive. Active and inactive are the calls of the source.

Among the test systems are HCT-15 colon; HT29 colon; SNB-75 CNS; SNB-19 CNS; U251 CNS; PC-3 prostate; SK-MEL-5 melanoma; UACC-62 melanoma; LOX IMVI melanoma; SK-MEL-28 melanoma; SK-MEL-2 melanoma; EKVX NSCLC; SN12C renal; UO-31 renal; TK-10 renal; ACHN renal; CAKI-1 renal; A498 renal; CCRF-CEM leukemia; MOLT-4 leukemia.
Holding throughout (test): NCI-60 one-dose screen, 48 h (100 = growth as untreated, 0 = no growth, -100 = all killed)
What all share (details): 10 µM unless noted

Take `COC(=O)C1CCN(S(=O)(=O)c2ccc(-c3ccccc3)cc2)CC1`: the growth with HCT-15 colon was 110%; in the test on HT29 colon, 109%; with SNB-75 CNS, 87.8%; in the test with SNB-19 CNS it was 98.5%; in the test on U251 CNS, 111%; in the test on PC-3 prostate it was 90.3%. The growth in the test with SK-MEL-5 melanoma is 107%; in the test on UACC-62 melanoma it was 98.2%; in the test on LOX IMVI melanoma it was 107%; with SK-MEL-28 melanoma, 105%; in the test on SK-MEL-2 melanoma, 8.48% (active); with EKVX NSCLC, 108%. Moreover, the growth in the test on SN12C renal is 105%; in the test with UO-31 renal it was 97.1%; with TK-10 renal it was 122%; in the test with ACHN renal, 110%; with CAKI-1 renal it was 99.8%; in the test with A498 renal it was 125%. The growth with CCRF-CEM leukemia is 138%.
For `COC(=O)C1=CCC(n2cnc3c(N)ncnc32)O1` (centres undefined), the growth in the test on HCT-15 colon is 109%; with HT29 colon, 103%; in the test on SNB-75 CNS it was 98.1%; in the test on SNB-19 CNS, 104%; in the test on U251 CNS it was 104%; in the test with PC-3 prostate, 98%. For the same molecule, the growth was 104% with SK-MEL-5 melanoma; 92.8% in the test with UACC-62 melanoma; 96.4% in the test on LOX IMVI melanoma; 115% with SK-MEL-28 melanoma; 94.5% in the test on SK-MEL-2 melanoma; 101% in the test with EKVX NSCLC. Further, the growth with SN12C renal is 103%; with UO-31 renal it was 91.5%; in the test on TK-10 renal, 104%; with ACHN renal, 110%; in the test with CAKI-1 renal it was 75.1%; in the test on A498 renal, 116%. Besides, the growth with CCRF-CEM leukemia was 98.8%; in the test with MOLT-4 leukemia, 91.3%.
In the case of `C=C1CCC2C(C)(COC(=O)CC)C(OC(=O)CC)CCC2(C)C1C/C=C1/C(=O)OCC1OC(=O)CC` (centres undefined), the growth is 0.0652% (active) with HCT-15 colon; -73.2% (active) in the test on HT29 colon; -3.12% (active) in the test on SNB-75 CNS; 62% in the test with SNB-19 CNS; -72.3% (active) in the test with U251 CNS; 27.7% in the test with PC-3 prostate. Moreover, the growth in the test with SK-MEL-5 melanoma was 16.8%; with UACC-62 melanoma, 0.659% (active); in the test on LOX IMVI melanoma it was -99.1% (active); with SK-MEL-28 melanoma, -36.1% (active); in the test on SK-MEL-2 melanoma it was 19.1%; with EKVX NSCLC, 85.1%. The growth in the test on SN12C renal is 0.261% (active); with UO-31 renal, -72.2% (active); with TK-10 renal it was 1.32% (active); in the test with ACHN renal, -90.7% (active); with CAKI-1 renal, 19.2%; in the test on A498 renal it was 81.4%. The growth in the test on CCRF-CEM leukemia is -25.5% (active); in the test on MOLT-4 leukemia it was -11% (active).
For the molecule `O=C1N=C(N2CCOCC2)S/C1=C\c1cn(-c2ccccc2)nc1-c1ccccc1`, the growth was 89.4% with HCT-15 colon; 80.5% with HT29 colon; -30.2% (active) in the test with SNB-75 CNS; 72.1% in the test with SNB-19 CNS; 66.1% with U251 CNS; 90.4% in the test with PC-3 prostate. Besides, the growth in the test on SK-MEL-5 melanoma was 66.4%; in the test on UACC-62 melanoma it was 77.8%; with LOX IMVI melanoma it was 76%; in the test on SK-MEL-28 melanoma, 72%; in the test on SK-MEL-2 melanoma, 81.7%; in the test on EKVX NSCLC, 90%. The growth is 92.4% in the test with SN12C renal; 44.3% with UO-31 renal; 57.1% with TK-10 renal; 58.9% with ACHN renal; 93.9% with CAKI-1 renal; 48% in the test with A498 renal. The growth in the test on CCRF-CEM leukemia is 92.4%; with MOLT-4 leukemia, 116%.
`O=c1c2c(=NCCCN3CCCC3)cc3c(=O)n(CCCN4CCCC4)c(=O)c4c(NCCCN5CCCC5)cc(c(O)n1CCCN1CCCC1)c2c4-3`: the growth in the test on HCT-15 colon is 12.9%; in the test with HT29 colon, -7.75% (active); in the test on SNB-75 CNS, -83.1% (active); with SNB-19 CNS, 7.13% (active); with U251 CNS, 1.98% (active); in the test on PC-3 prostate, 11.7%. For the same molecule, the growth in the test on SK-MEL-5 melanoma was -66% (active); in the test with UACC-62 melanoma, -52.2% (active); in the test on LOX IMVI melanoma it was -7.8% (active); in the test on SK-MEL-28 melanoma, -42.3% (active); in the test with SK-MEL-2 melanoma, 1.12% (active); in the test with EKVX NSCLC, -17.2% (active). Besides, the growth is 10.3% in the test on SN12C renal; -34.9% (active) in the test on UO-31 renal; 13.1% with TK-10 renal; -31.2% (active) in the test with ACHN renal; 14.4% in the test with CAKI-1 renal; -67.3% (active) in the test on A498 renal. Further, the growth in the test with CCRF-CEM leukemia was 10.1%; in the test on MOLT-4 leukemia, 16.5%.
For the molecule `O=C(COc1ccc(/C=C2\Oc3ccc4ccccc4c3C2=O)cc1)c1ccc([N+](=O)[O-])cc1`, the growth in the test on HCT-15 colon is 88.4%; with HT29 colon, 109%; in the test with SNB-75 CNS, 91.3%; in the test on SNB-19 CNS it was 94.6%; in the test with U251 CNS, 94.4%; with PC-3 prostate, 86.8%. Further, the growth with SK-MEL-5 melanoma was 92.3%; in the test with UACC-62 melanoma, 91.7%; with LOX IMVI melanoma, 35.5%; in the test with SK-MEL-28 melanoma, 106%; with SK-MEL-2 melanoma it was 48.6%; in the test with EKVX NSCLC, 100%. In addition, the growth in the test on SN12C renal is 89.7%; in the test with UO-31 renal, 2.26% (active); with TK-10 renal it was 117%; with ACHN renal, 107%; in the test on CAKI-1 renal, 101%; in the test with A498 renal it was 103%. Besides, the figures for the growth in the test on CCRF-CEM leukemia and in the test with MOLT-4 leukemia were -17.2% (active) and 20.4%, respectively.
For the molecule `Nc1ccc2c(c1Br)Cc1ccccc1-2`, the growth was 69.9% with HCT-15 colon; 111% in the test with HT29 colon; 87.7% in the test on SNB-75 CNS; 98.9% with SNB-19 CNS; 93.6% in the test on U251 CNS; 83.4% with PC-3 prostate. The growth in the test with SK-MEL-5 melanoma is 107%; in the test with UACC-62 melanoma it was 91%; with LOX IMVI melanoma, 90.5%; in the test with SK-MEL-28 melanoma, 121%; in the test with SK-MEL-2 melanoma, 94.2%; in the test with EKVX NSCLC, 68%. The growth is 86.6% with SN12C renal; 54.4% with UO-31 renal; 123% in the test with TK-10 renal; 95.8% in the test on ACHN renal; 98.6% in the test with CAKI-1 renal; 86.8% in the test with A498 renal. The growth is 53.2% in the test with CCRF-CEM leukemia and 68.4% in the test with MOLT-4 leukemia.
With `C=CCNC(=O)/C(=C/c1cccc([N+](=O)[O-])c1)NC(=O)c1ccccc1`, the growth was 87.5% with HCT-15 colon; 113% with HT29 colon; 87.5% in the test on SNB-75 CNS; 91.2% in the test with SNB-19 CNS; 96.8% in the test with U251 CNS; 94.7% in the test with PC-3 prostate. Also, the growth in the test with SK-MEL-5 melanoma is 97.9%; with UACC-62 melanoma, 95.3%; with LOX IMVI melanoma it was 93.4%; in the test with SK-MEL-28 melanoma, 119%; with SK-MEL-2 melanoma, 18.9%; in the test on EKVX NSCLC, 108%. Moreover, the growth in the test with SN12C renal was 103%; with UO-31 renal it was 90%; with TK-10 renal, 101%; in the test on ACHN renal, 94%; in the test with CAKI-1 renal, 90.6%; in the test with A498 renal it was 130%. Also, the growth with CCRF-CEM leukemia is 90.6%; with MOLT-4 leukemia, 101%.
